Test results: PubChem BioAssay AID1159580 (chemical genetic matrix, 2015)
“And” between values parts separate entries of the source, which are not always exact repeats. Identical values can stand only once. The whole screen tested about 5,500 compounds, of which about 2,000 (36%) were called active. Roughly 18% stayed inconclusive and do not appear here. Rule as the data show it: active = normalized growth mostly below about 0.91 (no sharp cut-off); inconclusive = no clear call, values can overlap the other calls; inactive = mostly above about 0.92. The list shows a part of the results.

Assay: chemical genetic growth profiling, strain panel (AID 1159580);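 also: tested at 20 µM; growth read once vehicle control cultures reached saturation at 30 °C; 1 = growth at the plate median or of vehicle wells; lower values mean less growth of the strain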
Conditions: S. cerevisiae deletion strains, growth OD

Measured: normalized growth

NCC(N)C(=O)c1ccccc1 (stereo not drawn)
inactive: locus YAL013W, strain DEP1, hits give low values 1.01 | locus YAL021C, strain ccr4, hits give low values 0.979 | locus YAL026C, strain drs2, hits give low values 1.06 | locus YAL030W, strain snc1, hits give low values 1.02 | locus YBL061C, strain skt5, hits give low values 1.03 | locus YBR009C, strain hhf1, hits give low values 1.04 | locus YBR021W, strain FUR4, hits give low values 0.993 | locus YBR023C, strain chs3, hits give low values 1.02 | locus YBR171W, strain sec66, hits give low values 1.04 | locus YBR229C, strain ROT2, hits give low values 1.01 | locus YBR231C, strain swc5, hits give low values 1.02 | locus YBR279W, strain paf1, hits give low values 1.03 | locus YCL011C, strain gbp2, hits give low values 1.02 | locus YCL016C, strain dcc1, hits give low values 1.01 | locus YCL029C, strain bik1, hits give low values 0.995 | locus YCL061C, strain MRC1, hits give low values 1.03 | locus YCL069W, strain vba3, hits give low values 1.02 | locus YCR088W, strain abp1, hits give low values 1.02 | locus YDL005C, strain med2, hits give low values 1.03 | locus YDL035C, strain GPR1, hits give low values 1.02 | locus YDL040C, strain nat1, hits give low values 1.02 | locus YDL074C, strain BRE1, hits give low values 1.01 | locus YDL101C, strain DUN1, hits give low values 1.01 | locus YDL185W, strain tfp1, hits give low values 1 | locus YDL192W, strain arf1, hits give low values 1.01 | locus YDR001C, strain nth1, hits give low values 1.01 | locus YDR069C, strain doa4, hits give low values 1.02 | locus YDR101C, strain arx1, hits give low values 0.997 | locus YDR137W, strain rgp1, hits give low values 1.03 | locus YDR150W, strain NUM1, hits give low values 1.01 | locus YDR159W, strain sac3, hits give low values 1.05 | locus YDR162C, strain NBP2, hits give low values 1.02 | locus YDR195W, strain ref2 1.01 | locus YDR297W, strain sur2, hits give low values 1.02 | locus YDR318W, strain mcm21, hits give low values 1.01 | locus YDR334W, strain swr1, hits give low values 1.02 | locus YDR335W, strain msn5, hits give low values 1.03 | locus YDR388W, hits give low values 0.998 | locus YDR392W, strain spt3, hits give low values 0.962 | locus YDR502C, strain sam2, hits give low values 0.988 | locus YEL003W, strain gim4, hits give low values 1.04 | locus YEL037C, strain rad23, hits give low values 1.03 | locus YEL061C, strain CIN8 (second series), hits give low values 1.03 | locus YEL061C, strain CIN8, hits give low values 1.01 | locus YER015W, strain faa2, hits give low values 1.03 | locus YER016W, strain bim1, hits give low values 1.03 | locus YER110C, hits give low values 1 | locus YER111C, strain swi4, hits give low values 1.03 | locus YER155C, strain BEM2 (second series), hits give low values 0.99 | locus YER155C, strain BEM2, hits give low values 1.01 | locus YER167W, strain BCK2, hits give low values 1.01 | locus YFR010W, strain ubp6, hits give low values 1.03 | locus YGL078C, strain dbp3, hits give low values 1.02 | locus YGL086W, strain mad1, hits give low values 0.999 | locus YGL167C, strain pmr1, hits give low values 1.03 | locus YGL173C, strain kem1, hits give low values 1.06 | locus YGL227W, strain vid30, hits give low values 1.02 | locus YGL240W, strain doc1, hits give low values 1.01 | locus YGL248W, strain PDE1, hits give low values 1.02 | locus YGL253W, strain hxk2, hits give low values 1.05 | locus YGR135W, strain pre9, hits give low values 1 | locus YGR229C, strain SMI1, hits give low values 1.02 | locus YGR252W, strain gcn5, hits give low values 0.96 | locus YHR013C, strain ard1, hits give low values 1.04 | locus YHR027C, strain rpn1, hits give low values 1.04 | locus YHR030C, strain SLT2, hits give low values 1.01 and 0.973 | locus YHR079C, strain IRE1 (second series), hits give low values 1 | locus YHR079C, strain IRE1, hits give low values 0.97 | locus YHR094C, strain hxt1, hits give low values 0.996 | locus YHR129C, strain ARP1, hits give low values 1.01 | locus YHR142W, strain chs7, hits give low values 1.05 | locus YHR200W, strain rpn10, hits give low values 0.999 | locus YIL066C, strain RNR3, hits give low values 1.01 | locus YIL073C, strain SPO22, hits give low values 0.986 | locus YIL125W, strain kgd1, hits give low values 1 | locus YIR030C, strain dcg1, hits give low values 1 | locus YJL092W, strain hpr5, hits give low values 1.03 | locus YJL095W, strain BCK1 (second series), hits give low values 1.03 | locus YJL095W, strain BCK1, hits give low values 1.02 and 0.963 | locus YJL115W, strain asf1, hits give low values 1.03 | locus YJL129C, strain trk1, hits give low values 1.04 | locus YJL134W, strain LCB3, hits give low values 1.01 | locus YJL154C, strain vps35, hits give low values 1.02 | locus YJL164C, strain tpk1, hits give low values 1.03 | locus YJL166W, strain qcr8, hits give low values 1.02 | locus YJL168C, strain set2, hits give low values 1.01 | locus YJL187C, strain SWE1 (second series), hits give low values 1 | locus YJL187C, strain SWE1, hits give low values 1.05
